Assay results: PMC7862700, “An all-to-all approach to the identification of sequence-specific readers for epigenetic DNA modifications on cytosine”

Legend:
Experiment in all cases: DAPPL (digital affinity profiling via proximity ligation, sequencing); 10 mM Tris-HCl pH 7.5, 50 mM NaCl, 1 mM DTT, 4% glycerol, room temperature, 30 min; GST-TFs on glutathione beads, 16-mer random dsDNA library, 0.1% formaldehyde crosslink after washing; high values mean tight binding
FEV = molecular target: T1, FEV (Homo sapiens, UniProt Q99581 1-238); settings: protein: recombinant; tags: N-terminal GST; dsDNA, one strand shown
T1 sequence: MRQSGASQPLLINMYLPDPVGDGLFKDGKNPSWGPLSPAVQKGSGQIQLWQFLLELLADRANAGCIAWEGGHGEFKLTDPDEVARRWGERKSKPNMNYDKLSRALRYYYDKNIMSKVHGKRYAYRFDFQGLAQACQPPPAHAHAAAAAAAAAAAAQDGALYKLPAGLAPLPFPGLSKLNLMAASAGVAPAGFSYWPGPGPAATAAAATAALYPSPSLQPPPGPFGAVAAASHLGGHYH
Summary of the method: (§1)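 In yeast, human transcription factors were expressed with a GST fusion, then pulled down on glutathione beads and given DNA barcodes. Pooled with a tag-only sample, they were exposed to 200 nmole of a 16-mer random double-stranded DNA library (Tris/NaCl/DTT/glycerol buffer, room temperature, 30 min), washed, crosslinked with 0.1% formaldehyde, proximity-ligated using BsaI/T4 ligase for 1 h at 37 °C, PCR-amplified and read on an Illumina NextSeq500. Each hexamer's frequency of reads for a factor, divided by the matching frequency for the tag-only sample, gives the binding signal.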

ETV5 = ETV5 (Homo sapiens, UniProt P41161 1-510); settings: protein: recombinant; tags: N-terminal GST; dsDNA, one strand shown
Summary of the method: as §1

HSF1 = HSF1 (Homo sapiens, UniProt Q00613 1-529); settings: protein: recombinant; tags: N-terminal GST; chain copies: 3; dsDNA, one strand shown
Summary of the method: as §1

SPIC = molecular target: T2, SPIC (Homo sapiens, UniProt Q8N5J4 1-248); settings: protein: recombinant; tags: N-terminal GST; dsDNA, one strand shown
T2 sequence: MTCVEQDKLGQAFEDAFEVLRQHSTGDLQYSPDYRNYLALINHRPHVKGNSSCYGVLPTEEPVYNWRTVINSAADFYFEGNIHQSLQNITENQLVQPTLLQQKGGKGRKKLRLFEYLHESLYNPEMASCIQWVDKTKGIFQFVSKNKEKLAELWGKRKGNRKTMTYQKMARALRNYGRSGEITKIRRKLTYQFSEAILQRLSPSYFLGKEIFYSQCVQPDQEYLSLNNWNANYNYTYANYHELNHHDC
Summary of the method: as §1

ELF4 = ELF4 (Homo sapiens, UniProt Q99607 1-663); settings: protein: recombinant; tags: N-terminal GST; dsDNA, one strand shown
Summary of the method: as §1

ELF3 = molecular target: T3, ELF3 (Homo sapiens, UniProt P78545 1-371); settings: protein: recombinant; tags: N-terminal GST; dsDNA, one strand shown
T3 sequence: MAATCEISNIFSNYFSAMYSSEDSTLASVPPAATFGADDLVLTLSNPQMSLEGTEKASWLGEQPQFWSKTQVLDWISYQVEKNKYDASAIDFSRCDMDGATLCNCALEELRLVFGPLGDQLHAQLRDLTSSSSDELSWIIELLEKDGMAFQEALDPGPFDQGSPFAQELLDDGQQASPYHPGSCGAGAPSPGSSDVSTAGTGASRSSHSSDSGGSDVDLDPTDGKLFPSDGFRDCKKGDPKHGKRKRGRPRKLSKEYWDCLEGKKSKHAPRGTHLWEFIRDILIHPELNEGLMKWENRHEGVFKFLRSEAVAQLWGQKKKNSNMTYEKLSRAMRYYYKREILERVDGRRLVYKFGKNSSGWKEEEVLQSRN
Summary of the method: as §1

CRX = CRX (Homo sapiens, UniProt O43186 1-299); settings: protein: recombinant; tags: N-terminal GST; dsDNA, one strand shown
Summary of the method: as §1

ETV1 = ETV1 (Homo sapiens, UniProt P50549 1-477); settings: protein: recombinant; tags: N-terminal GST; dsDNA, one strand shown
Summary of the method: as §1

ERF = molecular target: T4, ERF (Homo sapiens, UniProt P50548 1-548); settings: protein: recombinant; tags: N-terminal GST; dsDNA, one strand shown
T4 sequence: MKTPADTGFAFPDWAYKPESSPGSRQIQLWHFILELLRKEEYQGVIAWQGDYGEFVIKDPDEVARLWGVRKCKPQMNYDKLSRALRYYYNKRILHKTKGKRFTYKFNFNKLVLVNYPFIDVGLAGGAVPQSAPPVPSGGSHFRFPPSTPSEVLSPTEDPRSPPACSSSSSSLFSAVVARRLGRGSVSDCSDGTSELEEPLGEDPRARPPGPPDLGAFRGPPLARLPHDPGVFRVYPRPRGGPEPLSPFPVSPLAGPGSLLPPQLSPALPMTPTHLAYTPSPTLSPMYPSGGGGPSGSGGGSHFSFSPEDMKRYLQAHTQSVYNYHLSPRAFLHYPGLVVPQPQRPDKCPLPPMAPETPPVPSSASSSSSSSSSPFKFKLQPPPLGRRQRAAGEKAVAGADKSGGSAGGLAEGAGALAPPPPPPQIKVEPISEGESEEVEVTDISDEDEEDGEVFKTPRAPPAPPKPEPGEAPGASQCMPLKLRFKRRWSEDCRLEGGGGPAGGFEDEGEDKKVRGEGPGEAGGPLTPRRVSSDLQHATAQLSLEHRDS
Summary of the method: as §1

ETV3L = molecular target: T5, ETV3L (Homo sapiens, UniProt Q6ZN32 1-361); settings: protein: recombinant; tags: N-terminal GST; dsDNA, one strand shown
T5 sequence: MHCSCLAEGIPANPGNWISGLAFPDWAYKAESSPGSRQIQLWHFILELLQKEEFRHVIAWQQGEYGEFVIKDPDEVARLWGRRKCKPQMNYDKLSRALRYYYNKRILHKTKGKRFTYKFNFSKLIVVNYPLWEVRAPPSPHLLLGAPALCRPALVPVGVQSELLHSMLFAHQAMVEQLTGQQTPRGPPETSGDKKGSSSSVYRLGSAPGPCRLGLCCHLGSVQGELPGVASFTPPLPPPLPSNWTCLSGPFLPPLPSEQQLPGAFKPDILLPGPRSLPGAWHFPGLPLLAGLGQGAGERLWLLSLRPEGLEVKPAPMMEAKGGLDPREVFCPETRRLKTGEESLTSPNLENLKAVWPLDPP
Summary of the method: as §1

ETS2 = molecular target: T6, ETS2 (Homo sapiens, UniProt P15036 1-469); settings: protein: recombinant; tags: N-terminal GST; dsDNA, one strand shown
T6 sequence: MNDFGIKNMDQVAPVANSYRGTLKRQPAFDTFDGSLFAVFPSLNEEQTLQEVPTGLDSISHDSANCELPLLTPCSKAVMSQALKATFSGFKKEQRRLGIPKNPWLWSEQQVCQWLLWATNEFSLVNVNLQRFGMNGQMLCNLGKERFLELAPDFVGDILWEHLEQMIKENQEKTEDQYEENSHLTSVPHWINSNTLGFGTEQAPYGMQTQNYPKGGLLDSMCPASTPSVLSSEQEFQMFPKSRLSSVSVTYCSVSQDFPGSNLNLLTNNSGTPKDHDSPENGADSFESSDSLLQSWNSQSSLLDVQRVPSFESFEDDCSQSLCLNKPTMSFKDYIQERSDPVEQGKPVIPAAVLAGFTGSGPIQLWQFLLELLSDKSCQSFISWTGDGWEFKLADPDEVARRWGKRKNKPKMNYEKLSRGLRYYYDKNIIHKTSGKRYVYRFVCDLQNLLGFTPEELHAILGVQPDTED
Summary of the method: as §1

SPDEF = molecular target: T7, SPDEF (Homo sapiens, UniProt O95238 1-335); settings: protein: recombinant; tags: N-terminal GST; dsDNA, one strand shown
T7 sequence: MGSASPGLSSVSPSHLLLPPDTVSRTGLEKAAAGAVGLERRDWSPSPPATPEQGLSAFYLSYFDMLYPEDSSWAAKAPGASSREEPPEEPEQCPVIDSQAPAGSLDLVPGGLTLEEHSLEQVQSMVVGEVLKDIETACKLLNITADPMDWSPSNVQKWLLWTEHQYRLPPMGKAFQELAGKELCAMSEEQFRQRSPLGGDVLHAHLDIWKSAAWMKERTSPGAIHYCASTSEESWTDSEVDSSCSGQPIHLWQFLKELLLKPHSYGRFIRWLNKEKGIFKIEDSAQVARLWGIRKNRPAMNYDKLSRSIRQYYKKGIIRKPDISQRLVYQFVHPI
Summary of the method: as §1

ETV7 = molecular target: T8, ETV7 (Homo sapiens, UniProt Q9Y603 1-341); settings: protein: recombinant; tags: N-terminal GST; dsDNA, one strand shown
T8 sequence: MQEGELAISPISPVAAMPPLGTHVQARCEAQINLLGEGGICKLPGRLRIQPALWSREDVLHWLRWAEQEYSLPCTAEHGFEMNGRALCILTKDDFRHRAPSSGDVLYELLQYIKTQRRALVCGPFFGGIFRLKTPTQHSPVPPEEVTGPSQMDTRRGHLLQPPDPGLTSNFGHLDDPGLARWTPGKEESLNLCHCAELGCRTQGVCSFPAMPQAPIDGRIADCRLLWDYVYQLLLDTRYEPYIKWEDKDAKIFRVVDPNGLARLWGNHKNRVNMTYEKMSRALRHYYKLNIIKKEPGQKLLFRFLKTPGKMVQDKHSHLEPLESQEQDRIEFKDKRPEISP
Summary of the method: as §1

ELF5 = molecular target: T9, ELF5 (Homo sapiens, UniProt Q9UKW6-2 1-255); settings: protein: recombinant; tags: N-terminal GST; dsDNA, one strand shown
T9 sequence: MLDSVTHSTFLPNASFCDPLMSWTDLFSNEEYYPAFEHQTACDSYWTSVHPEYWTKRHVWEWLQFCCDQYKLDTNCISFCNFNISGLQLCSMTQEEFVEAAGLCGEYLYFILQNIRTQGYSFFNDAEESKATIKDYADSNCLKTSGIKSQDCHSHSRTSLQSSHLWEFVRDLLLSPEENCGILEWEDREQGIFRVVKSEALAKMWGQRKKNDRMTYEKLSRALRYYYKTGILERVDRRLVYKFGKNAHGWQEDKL
Summary of the method: as §1

ETV3 = molecular target: T10, ETV3 (Homo sapiens, UniProt P41162-2 1-143); settings: protein: recombinant; tags: N-terminal GST; dsDNA, one strand shown
T10 sequence: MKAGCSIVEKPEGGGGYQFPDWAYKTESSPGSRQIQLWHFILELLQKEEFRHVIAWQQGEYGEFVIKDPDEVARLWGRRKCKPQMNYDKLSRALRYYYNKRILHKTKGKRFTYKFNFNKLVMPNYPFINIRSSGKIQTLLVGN
Summary of the method: as §1

ETV6 = ETV6 (Homo sapiens, UniProt P41212 1-452); settings: protein: recombinant; tags: N-terminal GST; dsDNA, one strand shown
Summary of the method: as §1

ETV2 = molecular target: T11, ETV2 (Homo sapiens, UniProt O00321 1-342); settings: protein: recombinant; tags: N-terminal GST; dsDNA, one strand shown
T11 sequence: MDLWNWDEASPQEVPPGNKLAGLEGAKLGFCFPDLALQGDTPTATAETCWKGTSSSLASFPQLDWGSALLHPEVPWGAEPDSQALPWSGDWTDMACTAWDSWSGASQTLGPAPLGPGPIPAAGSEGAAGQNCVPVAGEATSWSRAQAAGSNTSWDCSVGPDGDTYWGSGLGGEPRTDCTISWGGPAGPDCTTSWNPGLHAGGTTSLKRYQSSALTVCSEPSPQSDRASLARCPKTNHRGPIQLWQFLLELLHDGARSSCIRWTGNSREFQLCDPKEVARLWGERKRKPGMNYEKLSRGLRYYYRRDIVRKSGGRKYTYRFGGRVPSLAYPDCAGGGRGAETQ
Summary of the method: as §1

Sequence of HSF1 (Q00613 whole entry): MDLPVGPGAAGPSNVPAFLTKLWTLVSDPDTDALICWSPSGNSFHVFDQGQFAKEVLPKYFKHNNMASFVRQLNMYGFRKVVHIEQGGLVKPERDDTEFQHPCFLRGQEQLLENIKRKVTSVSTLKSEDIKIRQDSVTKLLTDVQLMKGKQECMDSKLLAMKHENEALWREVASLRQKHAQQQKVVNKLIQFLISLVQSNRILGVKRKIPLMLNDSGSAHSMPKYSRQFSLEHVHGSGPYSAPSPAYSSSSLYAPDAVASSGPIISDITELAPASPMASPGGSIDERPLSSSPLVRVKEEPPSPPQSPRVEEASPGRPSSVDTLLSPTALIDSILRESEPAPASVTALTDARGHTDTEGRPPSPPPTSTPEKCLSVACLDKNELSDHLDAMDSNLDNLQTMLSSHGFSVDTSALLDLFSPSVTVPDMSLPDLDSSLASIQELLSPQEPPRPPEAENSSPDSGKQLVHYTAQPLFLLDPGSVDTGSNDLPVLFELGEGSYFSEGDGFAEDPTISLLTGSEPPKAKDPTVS
Sequence of ETV1 (P50549 whole entry): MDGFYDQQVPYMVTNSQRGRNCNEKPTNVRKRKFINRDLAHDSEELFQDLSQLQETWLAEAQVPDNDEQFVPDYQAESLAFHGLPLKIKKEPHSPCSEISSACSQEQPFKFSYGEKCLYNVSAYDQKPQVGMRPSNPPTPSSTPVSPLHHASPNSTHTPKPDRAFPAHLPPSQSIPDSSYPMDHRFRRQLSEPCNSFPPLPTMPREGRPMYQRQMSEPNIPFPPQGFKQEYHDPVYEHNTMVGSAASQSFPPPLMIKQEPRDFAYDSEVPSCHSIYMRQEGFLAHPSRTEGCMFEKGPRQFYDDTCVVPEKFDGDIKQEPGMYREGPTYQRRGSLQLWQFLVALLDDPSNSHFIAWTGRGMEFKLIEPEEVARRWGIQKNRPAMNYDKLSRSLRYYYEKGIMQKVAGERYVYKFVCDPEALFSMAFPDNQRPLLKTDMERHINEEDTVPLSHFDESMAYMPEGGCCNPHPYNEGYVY
Sequence of ELF4 (Q99607 whole entry): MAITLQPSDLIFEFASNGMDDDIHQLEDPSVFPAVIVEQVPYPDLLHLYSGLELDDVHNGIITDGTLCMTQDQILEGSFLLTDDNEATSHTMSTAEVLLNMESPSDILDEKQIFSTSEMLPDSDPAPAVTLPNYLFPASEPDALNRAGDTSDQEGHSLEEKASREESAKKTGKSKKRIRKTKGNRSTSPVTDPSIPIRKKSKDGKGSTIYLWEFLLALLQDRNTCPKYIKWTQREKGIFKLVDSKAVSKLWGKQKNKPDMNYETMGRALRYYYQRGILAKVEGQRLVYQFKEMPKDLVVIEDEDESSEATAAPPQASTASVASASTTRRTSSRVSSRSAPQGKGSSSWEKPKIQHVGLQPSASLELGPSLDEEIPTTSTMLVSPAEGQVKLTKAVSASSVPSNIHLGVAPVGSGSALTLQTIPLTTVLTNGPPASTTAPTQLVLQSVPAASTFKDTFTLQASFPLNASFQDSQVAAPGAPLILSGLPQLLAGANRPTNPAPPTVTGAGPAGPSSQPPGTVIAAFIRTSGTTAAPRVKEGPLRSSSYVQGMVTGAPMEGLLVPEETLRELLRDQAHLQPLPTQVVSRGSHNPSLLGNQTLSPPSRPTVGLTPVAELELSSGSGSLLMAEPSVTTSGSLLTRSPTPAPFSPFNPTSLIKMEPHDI
Sequence of ETV5 (P41161 whole entry): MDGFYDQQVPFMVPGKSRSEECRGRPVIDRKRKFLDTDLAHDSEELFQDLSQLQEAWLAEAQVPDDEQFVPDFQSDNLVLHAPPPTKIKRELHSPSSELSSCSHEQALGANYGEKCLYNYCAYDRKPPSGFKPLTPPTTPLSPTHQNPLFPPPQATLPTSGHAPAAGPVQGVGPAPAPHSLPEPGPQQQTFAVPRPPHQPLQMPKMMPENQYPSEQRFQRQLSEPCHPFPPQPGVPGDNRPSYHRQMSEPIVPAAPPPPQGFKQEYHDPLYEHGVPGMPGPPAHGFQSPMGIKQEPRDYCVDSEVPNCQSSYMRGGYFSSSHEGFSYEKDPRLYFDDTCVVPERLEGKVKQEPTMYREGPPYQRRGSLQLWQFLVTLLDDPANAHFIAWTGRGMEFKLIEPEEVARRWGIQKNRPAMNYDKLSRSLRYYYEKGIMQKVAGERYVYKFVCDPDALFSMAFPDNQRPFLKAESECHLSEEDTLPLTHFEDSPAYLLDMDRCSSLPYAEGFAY
Sequence of ETV6 (P41212 whole entry): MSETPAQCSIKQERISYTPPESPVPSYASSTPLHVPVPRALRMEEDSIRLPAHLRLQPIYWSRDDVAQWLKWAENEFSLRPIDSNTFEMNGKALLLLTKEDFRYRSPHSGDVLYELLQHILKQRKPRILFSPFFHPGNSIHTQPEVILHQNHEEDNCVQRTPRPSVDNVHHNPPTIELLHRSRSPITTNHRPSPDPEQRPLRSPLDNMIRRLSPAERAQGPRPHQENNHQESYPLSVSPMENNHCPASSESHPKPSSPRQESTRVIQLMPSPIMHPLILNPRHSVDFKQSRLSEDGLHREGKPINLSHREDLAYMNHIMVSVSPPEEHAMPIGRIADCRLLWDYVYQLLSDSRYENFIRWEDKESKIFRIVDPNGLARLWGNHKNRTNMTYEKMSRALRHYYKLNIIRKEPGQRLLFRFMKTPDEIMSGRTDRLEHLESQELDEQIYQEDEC
Sequence of CRX (O43186 whole entry): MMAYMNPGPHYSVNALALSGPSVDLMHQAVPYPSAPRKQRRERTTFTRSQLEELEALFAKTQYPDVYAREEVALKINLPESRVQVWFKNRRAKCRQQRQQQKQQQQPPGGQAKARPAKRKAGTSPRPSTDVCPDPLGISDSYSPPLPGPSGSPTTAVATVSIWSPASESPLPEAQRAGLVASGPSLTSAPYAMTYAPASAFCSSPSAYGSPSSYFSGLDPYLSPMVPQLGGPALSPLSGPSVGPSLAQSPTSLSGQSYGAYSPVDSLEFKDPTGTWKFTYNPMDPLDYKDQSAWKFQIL

Sequence	binding signal (FEV)	binding signal (ETV5)	binding signal (HSF1)	binding signal (SPIC)	binding signal (ELF4)	binding signal (ELF3)	binding signal (CRX)	binding signal (ETV1)	binding signal (ERF)	binding signal (ETV3L)	binding signal (ETS2)	binding signal (SPDEF)	binding signal (ETV7)	binding signal (ELF5)	binding signal (ETV3)	binding signal (ETV6)	binding signal (ETV2)
TGGAAA	1.03 fold enrichment (6-mer frequency, TF over GST control)	1.14 fold enrichment (6-mer frequency, TF over GST control)	2.23 fold enrichment (6-mer frequency, TF over GST control)	1.17 fold enrichment (6-mer frequency, TF over GST control)	1.12 fold enrichment (6-mer frequency, TF over GST control)	1.15 fold enrichment (6-mer frequency, TF over GST control)	1.23 fold enrichment (6-mer frequency, TF over GST control)	1.11 fold enrichment (6-mer frequency, TF over GST control)	1.08 fold enrichment (6-mer frequency, TF over GST control)	1.2 fold enrichment (6-mer frequency, TF over GST control)	1.1 fold enrichment (6-mer frequency, TF over GST control)	1.04 fold enrichment (6-mer frequency, TF over GST control)	1.19 fold enrichment (6-mer frequency, TF over GST control)	1.12 fold enrichment (6-mer frequency, TF over GST control)	1.08 fold enrichment (6-mer frequency, TF over GST control)	1.23 fold enrichment (6-mer frequency, TF over GST control)	–
AAACGA	1.09 fold enrichment (6-mer frequency, TF over GST control)	1.1 fold enrichment (6-mer frequency, TF over GST control)	1.09 fold enrichment (6-mer frequency, TF over GST control)	1.02 fold enrichment (6-mer frequency, TF over GST control)	1.08 fold enrichment (6-mer frequency, TF over GST control)	1.11 fold enrichment (6-mer frequency, TF over GST control)	–	1.03 fold enrichment (6-mer frequency, TF over GST control)	1.17 fold enrichment (6-mer frequency, TF over GST control)	–	1.15 fold enrichment (6-mer frequency, TF over GST control)	1.03 fold enrichment (6-mer frequency, TF over GST control)	1.05 fold enrichment (6-mer frequency, TF over GST control)	1.09 fold enrichment (6-mer frequency, TF over GST control)	1.07 fold enrichment (6-mer frequency, TF over GST control)	1.12 fold enrichment (6-mer frequency, TF over GST control)	1.1 fold enrichment (6-mer frequency, TF over GST control)
